# The source made the active and inactive calls. Unless noted, no rule for the calls is given here.
# Tests used:
# [1] = system: XIP peptide (Xip251-270) binding; assay: XIP fragment 251-270 binding compounds – biochemical, small-molecule microarray, fluorescence 635/667 nm, 0.1 µg/mL protein, primary screen (AID 1182); conditions: fluorescent protein binding, 635 nm, higher = more signal, called active from +8 up or from −8 down
# XIP peptide (Xip251-270) = assay: compounds binding XIP fragment 251-270 – biochemical, small-molecule microarray, fluorescence 635/667 nm, 0.5 µg/mL protein, primary screen (AID 1183); conditions: fluorescence 635 nm, higher = more signal
# [2] = blood-stage malaria parasite viability loss – strain 3D7, DAPI fluorescence, 100 nL, primary screen (AID 1184);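 also: parasites grown inside human red blood cells in medium with human serum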; conditions: P. falciparum 3D7 growth, 3 d, higher = more signal
# [3] = target: Homeobox protein Hox-A13 (Mus musculus) (UniProt Q62424); assay: disruptors of Hoxa13 oligonucleotide interaction – biochemical, fluorescence polarization, labeled oligonucleotide, primary screen (AID 1185); conditions: Hoxa13:DNA binding, 15 min, higher = more signal, called active from +8 up or from −8 down
# [4] = blockers of DNA damage checkpoint Chk1 activation – imaging, HeLa, hydroxyurea, phospho-Chk1 antibody, percent positive cells, primary screen (AID 1186); conditions: hydroxyurea-induced phospho-Chk1 immunofluorescence imaging, higher = more signal
# [5] = blockers of DNA damage checkpoint Chk1 activation – imaging, HeLa, hydroxyurea, phospho-Chk1 nuclear intensity, primary screen (AID 1187); conditions: hydroxyurea-induced phospho-Chk1 immunofluorescence imaging, higher = more signal
# Homeobox protein Hox-A13 (Mus musculus), sequence (Q62424 whole entry, looked up): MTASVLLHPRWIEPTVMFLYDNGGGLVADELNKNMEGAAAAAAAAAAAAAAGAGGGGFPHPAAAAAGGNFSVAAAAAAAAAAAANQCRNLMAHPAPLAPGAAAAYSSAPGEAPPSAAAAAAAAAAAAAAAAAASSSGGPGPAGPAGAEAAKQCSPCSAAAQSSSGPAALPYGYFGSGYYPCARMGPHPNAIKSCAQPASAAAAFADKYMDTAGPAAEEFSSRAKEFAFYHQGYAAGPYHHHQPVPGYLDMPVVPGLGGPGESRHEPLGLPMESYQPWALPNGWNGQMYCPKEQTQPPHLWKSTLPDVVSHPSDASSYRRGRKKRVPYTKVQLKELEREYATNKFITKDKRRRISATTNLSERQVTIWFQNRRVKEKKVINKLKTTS
SMILES,composite z-score [1],composite z-score (XIP peptide (Xip251-270)),z-score [2],z-score [3],z-score [4],z-score [5]
COc1ccc(CCNC(=O)[C@@H]2c3ccccc3C(=O)N(Cc3ccccc3Cl)[C@H]2c2ccc(CO)cc2)cc1,0.187 (inactive),0.431,0.263,-3.28 (inactive),0.139 (inactive),0.595 (inactive)
COc1ccc(CCNC(=O)[C@@]2(Sc3ccc(C)cc3)CC(=O)N(C(C)C)[C@@H]2c2ccc(CO)cc2I)cc1,0.427 (inactive),0.368,-1.01,-2.89 (inactive),0.332 (inactive),0.404 (inactive)
COC(=O)[C@]1(CCC(=O)OC(C)(C)C)N=C(c2ccc(OCCCO)cc2)O[C@@H]1c1ccccc1CN=[N+]=[N-],1.52 (inactive),0.767,-2.03,-0.506 (inactive),0.121 (inactive),-0.0667 (inactive)
CN1C(=O)C2C=CC(C(O)c3ccccc3)N(N(c3ccccc3)c3ccccc3)C2C1=O (configuration not stated),-0.274 (inactive),-0.0284,0.796,-1.72 (inactive),0.812 (inactive),0.606 (inactive)
CN(C)CCCC[C@@H]1NC(=O)[C@@H]2C[C@H](C(=O)NCCCCCCN)[C@H](c3cccc(OCCO)c3)N2C1=O,1.57 (inactive),0.919,0.0561,-3.85 (inactive),-0.945 (inactive),-0.708 (inactive)
CCC(CC)C(O)C1C=CC2C(=O)NC(=O)C2N1Nc1ccccn1 (configuration not stated),-0.471 (inactive),0.579,-0.3,-0.375 (inactive),0.933 (inactive),0.481 (inactive)
C=C(COC)C(=O)CC[C@@H](OC(C)=O)c1ccc(CO)o1,0.861 (inactive),-0.0256,0.216,-3.72 (inactive),0.293 (inactive),0.384 (inactive)
COc1ccc([Si](C)(C)[C@@H]2[C@@H](CC(=O)N3CCC[C@H]3CO)O[C@]3(C(=O)N(c4ccccc4)c4ccccc43)[C@H]2C)cc1,-0.152 (inactive),0.591,-0.831,-5.71 (inactive),-0.845 (inactive),-1.31 (inactive)
COc1ccc(C#Cc2ccc3c(c2)[C@]2(C(=O)N3)[C@H](C(=O)Nc3nc4ccccc4s3)[C@H]3C(=O)O[C@H](c4ccccc4)[C@H](c4ccccc4)N3[C@@H]2c2ccc(O)cc2)cc1,0.0642 (inactive),0.73,-0.435,-0.717 (inactive),-0.0599 (inactive),-0.17 (inactive)
COC(=O)[C@@]1(Cc2ccc(F)cc2)[C@H]2c3cc(C(=O)N(C)C)n(Cc4ccccc4)c3C[C@H]2CN1C(=O)c1ccccc1,0.578 (inactive),0.766,-1.41,-3.11 (inactive),1.33 (inactive),1.2 (inactive)
NC(=O)N1C(=O)C2C(C1=O)C1C=C(c3ccc(CO)cc3)C2C(c2cccs2)N1Cc1cccc(OC(F)(F)F)c1 (configuration not stated),0.0478 (inactive),-0.814,-2.86,-1.04 (inactive),0.0422 (inactive),0.723 (inactive)
C=C[C@H](CO)NS(=O)(=O)c1ccc(Br)cc1,-0.365 (inactive),0.242,0.843,0.205 (inactive),-0.462 (inactive),-0.458 (inactive)
COc1ccc(CCNC(=O)[C@@]2(Sc3ccc(C)cc3)CC(=O)N(C3Cc4ccccc4C3)[C@@H]2c2ccc(CO)cc2I)cc1,-0.0449 (inactive),0.81,-0.725,-2.4 (inactive),0.136 (inactive),0.684 (inactive)
CCCC[C@@H]1C[C@H]1[C@@H](NC(=O)c1ccco1)c1ccccc1C(F)(F)F,0.259 (inactive),-0.623,-0.7,2.24 (inactive),0.445 (inactive),-0.353 (inactive)
C=CCC(OC(C)=O)[C@@H]1[C@@H](N(Cc2ccc(-c3ccccc3)cc2)C(=O)Cc2ccc(OC)cc2)c2cc(OCCCO)ccc2N1C(=O)Cc1ccc2ccccc2c1 (some centres not stated),1.46 (inactive),-0.282,-0.874,-1.62 (inactive),0.802 (inactive),0.325 (inactive)
C=CCNC(=O)[C@@H]1[C@H]2C(=O)O[C@H](c3ccccc3)[C@H](c3ccccc3)N2[C@H](c2ccc(O)cc2)[C@@]12C(=O)Nc1ccc(C#CCNC(N)=O)cc12,0.33 (inactive),0.0915,-0.1,-3.36 (inactive),-0.0873 (inactive),-0.0078 (inactive)
[N-]=[N+]=NCc1ccccc1C[C@]1(C(N)=O)COC(c2ccc(OCCCO)cc2)=N1,0.154 (inactive),0.817,-0.486,-4.67 (inactive),-0.913 (inactive),-0.959 (inactive)
